Test system: MST4
Settings: concentration: 1 μM, replicates: in singlicate; n = 1
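Also: KINOMEscan kinase panel screen.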

Row | Structure (SMILES) | %Inh [%]
1 | N#CC1(c2cccc(C(=O)Nc3cccc(Oc4ccc5nc(NC(=O)C6CC6)sc5n4)c3)c2)CC1 | 4
2 | O=C(Nc1n[nH]c2nc(-c3ccccc3)ccc12)C1CC1 [SB-708999] | 41
3 | CC(C)c1nc(-c2cccc(NS(=O)(=O)c3c(F)cccc3F)c2)c(-c2ccnc(Nc3ccc(N4CCOCC4)nc3)n2)s1.Cl [GSK1723980] | 16
4 | Cl.Cl.NCC(NC(=O)c1cc(-c2cccnc2)c(-c2ccnc3[nH]ccc23)s1)c1ccccc1 (stereo not drawn) [GSK1323434] | 15
5 | COC(=O)Nc1nc2cc(Oc3ccc(NC(=O)Nc4cccc(SC)c4)cc3)ccc2[nH]1.Cl [GW697999] | 0
6 | O=C(Nc1n[nH]c2nc(-c3ccccc3O)ccc12)C1CC1 [SB-711880] | 20
7 | O=C(Nc1n[nH]c2cc(-c3cccs3)ccc12)C1CC1 [SB-731284] | 39
8 | O=C(Nc1c(F)cccc1F)c1cc(C(=O)c2ccccc2F)c[nH]1 [GSK1326180] | 0
9 | Cc1ccc(Nc2ccnc(Nc3ccc(C)c(F)c3)n2)cc1O.Cl [GW582868] | 0
10 | COc1cccc(-c2nc(-c3ccccc3)[nH]c2-c2ccncc2)c1 [SB-610250] | 0
11 | CCn1cnc2c(NCc3ccccc3)ncnc21 [SKF-96418] | 0
12 | Cl.Cl.NC(CNC(=O)c1cc(Br)c(-c2ccnc3[nH]ccc23)s1)c1ccccc1 (stereo not drawn) [GSK1322949] | 3
13 | CN(c1ccc(F)c(NC(=O)c2cccc(OC(C)(C)C#N)c2Cl)c1)c1ccc2nc(NC(=O)C3CC3)sc2n1 | 0
14 | Fc1cc(Cl)ccc1Nc1ccnc2cc(-c3ccc(CN4CCOCC4)o3)ccc12 [GW560109] | 0
15 | COc1cc(Nc2ccnc3cc(-c4ccncc4)ccc23)cc(OC)c1OC.Cl [GW494610] | 0
16 | Cc1ccc(O)cc1Nc1ccnc2cc(-c3ccc(CN4CCCCC4)o3)ccc12 [GW557777] | 0
17 | Nc1ncc(-c2ccc3nccc(-c4ccncc4)c3c2)cc1S(=O)(=O)N1CCCCC1 [GSK1693850] | 0

Row | Structure (SMILES) | %Inh [%]
18 | COc1ccc(C)c(Nc2ccnc(Nc3ccc(-c4cnc[nH]4)cc3)n2)c1.Cl [GW784041] | 0
19 | Fc1cc(Cl)ccc1Nc1ccnc2cc(-c3ccc(CN4CCSCC4)o3)ccc12 [GW560106] | 0
20 | Cc1ccc(NC(=O)c2ccnc(N3CCCCC3)c2)cc1-c1ccc(C(=O)NCC2CC2)cc1 [GW775610] | 0
21 | CCOc1nccc(-c2c(-c3ccc(F)cc3)ncn2C2CCNCC2)n1 [SB-249175] | 11
22 | O=C(O)C(F)(F)F.O=c1[nH]ccc2nc(N[C@@H]3CCNC3)nc(Nc3ccc4c(c3)S(=O)(=O)CC4)c12 [GSK2181306] | 95.5
23 | c1ccc(Oc2ccc(Nc3ccnc4cc(-c5ccc(CN6CCCCC6)o5)ccc34)cc2)nc1 [GW567143] | 0
24 | Cc1ccc(C)c(NC(=O)Nc2ccc(C)c(-c3ccc(C(=O)Nc4ccncc4)cc3)c2)c1 [GSK1398473] | 0
25 | Cn1cc(-c2cnc(N)c3c(-c4ccc5c(c4)CCN5C(=O)Cc4ccccc4)csc23)cn1 [GSK2593074] | 33
26 | O=C(O)C(F)(F)F.O=c1[nH]ccc2nc(N[C@@H]3CCNC3)nc(Nc3cc(Cl)cc(Cl)c3)c12 [GSK2188764] | 91.1
27 | Cl.O=C(Nc1ccc(Oc2ccc3[nH]c(NC(=O)c4ccco4)nc3c2)cc1)Nc1cc(C(F)(F)F)ccc1F [GW683134] | 0
28 | Cc1cccc(Nc2nc(NCCN)ncc2C(N)=O)c1 [GSK1292139] | 23
29 | CC(C)NCC(Cc1ccccc1)NC(=O)c1cc(Br)c(-c2ccnc3[nH]ccc23)s1.Cl.Cl (stereo not drawn) [GSK1383281] | 26
30 | Nc1cccc(-c2ccc3c(N)n[nH]c3c2)c1 [GSK2193613] | 0
31 | COc1cc(Nc2nccc(N3CCC(NS(=O)(=O)c4ccc(NC(C)=O)cc4)CC3)n2)cc(OC)c1OC [GSK1379825] | 0
32 | Cc1nn2c(=O)cc(N3CCO[C@H](C)C3)nc2n1Cc1cccc(Cl)c1Cl [GSK2373693] | 0
33 | CN1CCN(Cc2ccc(NC(=O)Nc3ccc(N(C)c4ccnc(Nc5ccc(CS(C)(=O)=O)cc5)n4)cc3)cc2)CC1.Cl [GW827654] | 83

Source: paper PMC5540273 (PLoS ONE, 2017)
